The values below come from article PMC7862700, “An all-to-all approach to the identification of sequence-specific readers for epigenetic DNA modifications on cytosine”.

Common to all, as to assay: DAPPL (digital affinity profiling via proximity ligation, sequencing); 10 mM Tris-HCl pH 7.5, 50 mM NaCl, 1 mM DTT, 4% glycerol, room temperature, 30 min; GST-TFs on glutathione beads, 16-mer random dsDNA library, 0.1% formaldehyde crosslink after washing; high values mean tight binding
Conditions in all cases: protein: recombinant; tags: N-terminal GST; dsDNA, one strand shown

One assay has as its target T1, FLI1 (Homo sapiens, UniProt Q01543 1-452).
T1 sequence: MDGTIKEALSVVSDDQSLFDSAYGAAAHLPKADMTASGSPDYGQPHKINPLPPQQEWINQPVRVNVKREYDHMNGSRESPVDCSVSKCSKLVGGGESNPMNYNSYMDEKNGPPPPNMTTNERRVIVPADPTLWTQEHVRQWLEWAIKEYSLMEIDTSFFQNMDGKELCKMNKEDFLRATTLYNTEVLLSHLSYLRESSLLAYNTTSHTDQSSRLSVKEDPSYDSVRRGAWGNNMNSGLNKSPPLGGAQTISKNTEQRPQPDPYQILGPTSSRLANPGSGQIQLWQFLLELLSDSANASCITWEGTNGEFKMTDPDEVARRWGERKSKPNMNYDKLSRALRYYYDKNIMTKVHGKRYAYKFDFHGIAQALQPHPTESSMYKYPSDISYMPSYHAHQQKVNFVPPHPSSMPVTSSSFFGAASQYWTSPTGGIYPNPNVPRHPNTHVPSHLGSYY
In outline:
(§1)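 Sequencing on an Illumina NextSeq500 followed washing, crosslinking with 0.1% formaldehyde, proximity ligation (BsaI/T4 ligase, 1 h, 37 °C) and PCR amplification of pools that had been incubated for 30 min at room temperature with 200 nmole of a random double-stranded 16-mer DNA library in Tris/NaCl/DTT/glycerol buffer. Each pool held DNA-barcoded human transcription factors, expressed in yeast as GST fusions and captured on glutathione beads, plus a tag-only sample. Binding signal is a hexamer's read frequency for a factor divided by its frequency in the tag-only sample.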

The next assay concerns the target T2, ELK1 (Homo sapiens, UniProt P19419 1-428).
T2 sequence: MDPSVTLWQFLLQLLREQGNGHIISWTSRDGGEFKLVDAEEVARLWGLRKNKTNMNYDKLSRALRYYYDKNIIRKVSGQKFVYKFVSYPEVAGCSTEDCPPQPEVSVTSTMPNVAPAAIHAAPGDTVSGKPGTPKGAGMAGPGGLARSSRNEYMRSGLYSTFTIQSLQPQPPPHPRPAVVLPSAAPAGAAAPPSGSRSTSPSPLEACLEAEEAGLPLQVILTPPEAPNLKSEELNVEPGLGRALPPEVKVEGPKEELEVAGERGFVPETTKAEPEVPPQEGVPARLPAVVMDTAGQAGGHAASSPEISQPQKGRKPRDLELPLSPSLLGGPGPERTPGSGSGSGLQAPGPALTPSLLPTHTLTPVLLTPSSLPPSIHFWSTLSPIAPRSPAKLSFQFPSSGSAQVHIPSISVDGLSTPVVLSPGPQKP
In outline: as §1

The target of another assay is T3, GABPA (Homo sapiens, UniProt Q06546 1-454).
T3 sequence: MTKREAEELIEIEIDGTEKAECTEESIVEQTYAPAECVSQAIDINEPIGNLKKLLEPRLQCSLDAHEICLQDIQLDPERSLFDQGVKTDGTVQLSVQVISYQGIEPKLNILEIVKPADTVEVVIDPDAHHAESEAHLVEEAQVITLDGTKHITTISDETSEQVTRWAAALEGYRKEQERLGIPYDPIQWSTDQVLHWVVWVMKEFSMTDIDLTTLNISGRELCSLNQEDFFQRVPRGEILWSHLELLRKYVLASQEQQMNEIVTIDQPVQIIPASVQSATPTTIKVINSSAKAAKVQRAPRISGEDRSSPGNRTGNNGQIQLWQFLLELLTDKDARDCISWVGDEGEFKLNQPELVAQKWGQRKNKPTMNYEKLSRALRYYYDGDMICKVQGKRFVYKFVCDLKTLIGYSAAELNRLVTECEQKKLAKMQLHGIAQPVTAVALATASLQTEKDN
In outline: as §1

For another assay, the target named is T4, ERG (Homo sapiens, UniProt P11308 1-479).
T4 sequence: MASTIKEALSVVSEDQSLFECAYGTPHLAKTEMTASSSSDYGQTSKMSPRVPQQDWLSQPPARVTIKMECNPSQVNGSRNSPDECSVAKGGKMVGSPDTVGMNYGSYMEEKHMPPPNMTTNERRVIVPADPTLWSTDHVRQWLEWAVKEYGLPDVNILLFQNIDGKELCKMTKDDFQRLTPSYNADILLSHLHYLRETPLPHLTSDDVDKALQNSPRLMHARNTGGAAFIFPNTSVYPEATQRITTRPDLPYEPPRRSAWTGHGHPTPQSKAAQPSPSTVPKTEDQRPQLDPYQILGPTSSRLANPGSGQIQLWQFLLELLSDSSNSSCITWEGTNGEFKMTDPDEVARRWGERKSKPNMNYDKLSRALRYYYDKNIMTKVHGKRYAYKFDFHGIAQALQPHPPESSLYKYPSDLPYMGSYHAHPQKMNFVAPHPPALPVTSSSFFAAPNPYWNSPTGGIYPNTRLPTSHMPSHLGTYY
The gist of the method: as §1

The target of another assay is ELF1 (Homo sapiens, UniProt P32519 1-619). The gist of the method:
as §1

A further assay deals with T5, EHF (Homo sapiens, UniProt Q9NZC4 1-300).
T5 sequence: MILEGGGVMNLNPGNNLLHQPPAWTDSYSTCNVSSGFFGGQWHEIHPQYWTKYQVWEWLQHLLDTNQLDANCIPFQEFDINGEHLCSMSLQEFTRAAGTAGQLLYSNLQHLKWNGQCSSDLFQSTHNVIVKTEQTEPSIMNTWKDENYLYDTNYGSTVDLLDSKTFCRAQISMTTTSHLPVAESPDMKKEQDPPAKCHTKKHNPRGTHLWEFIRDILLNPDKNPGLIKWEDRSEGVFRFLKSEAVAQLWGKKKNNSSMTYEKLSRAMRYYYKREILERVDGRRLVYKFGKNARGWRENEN
In outline: as §1

In the next assay the target is SPI1 (Homo sapiens, UniProt P17947 1-270). The gist of the method: as §1
In the next assay the target is SPIB (Homo sapiens, UniProt Q01892 1-262). In outline: as §1
Sequence of SPIB (Q01892 whole entry): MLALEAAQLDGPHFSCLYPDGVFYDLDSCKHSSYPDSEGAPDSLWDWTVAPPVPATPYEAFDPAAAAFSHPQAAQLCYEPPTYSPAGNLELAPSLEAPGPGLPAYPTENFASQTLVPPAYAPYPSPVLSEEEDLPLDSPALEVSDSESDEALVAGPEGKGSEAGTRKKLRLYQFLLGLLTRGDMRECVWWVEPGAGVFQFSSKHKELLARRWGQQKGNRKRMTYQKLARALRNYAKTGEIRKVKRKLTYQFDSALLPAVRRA
In a further assay the target is T6, ELK3 (Homo sapiens, UniProt P41970 1-407).
T6 sequence: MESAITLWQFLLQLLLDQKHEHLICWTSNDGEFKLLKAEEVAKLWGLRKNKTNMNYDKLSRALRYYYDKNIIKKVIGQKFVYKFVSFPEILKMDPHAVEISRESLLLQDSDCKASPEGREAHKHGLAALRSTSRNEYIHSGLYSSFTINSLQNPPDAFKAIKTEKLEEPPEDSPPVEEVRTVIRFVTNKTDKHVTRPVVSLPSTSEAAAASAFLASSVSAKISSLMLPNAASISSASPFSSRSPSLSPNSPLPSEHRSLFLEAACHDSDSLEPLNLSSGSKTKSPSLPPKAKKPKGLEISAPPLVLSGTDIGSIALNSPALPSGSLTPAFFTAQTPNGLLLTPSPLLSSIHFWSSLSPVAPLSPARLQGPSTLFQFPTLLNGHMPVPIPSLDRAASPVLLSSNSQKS
The gist of the method:
as §1

Sequence of ELF1 (P32519 whole entry): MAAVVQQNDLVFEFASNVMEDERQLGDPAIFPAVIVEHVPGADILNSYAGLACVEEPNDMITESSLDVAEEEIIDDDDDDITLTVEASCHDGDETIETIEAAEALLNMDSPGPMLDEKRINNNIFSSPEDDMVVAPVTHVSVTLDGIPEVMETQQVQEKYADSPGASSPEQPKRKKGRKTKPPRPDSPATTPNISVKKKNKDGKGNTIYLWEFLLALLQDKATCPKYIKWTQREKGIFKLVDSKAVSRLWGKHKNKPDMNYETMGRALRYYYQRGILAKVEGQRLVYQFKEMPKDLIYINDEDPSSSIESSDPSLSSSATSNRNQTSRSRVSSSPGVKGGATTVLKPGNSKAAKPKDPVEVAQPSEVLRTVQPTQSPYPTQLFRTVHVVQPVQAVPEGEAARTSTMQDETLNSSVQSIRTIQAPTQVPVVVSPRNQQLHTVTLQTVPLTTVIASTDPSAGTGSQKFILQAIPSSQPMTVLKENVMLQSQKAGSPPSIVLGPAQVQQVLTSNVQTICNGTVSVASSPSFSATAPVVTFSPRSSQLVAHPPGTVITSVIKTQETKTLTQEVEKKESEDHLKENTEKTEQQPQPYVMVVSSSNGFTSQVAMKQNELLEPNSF

Take CTATAT: the binding signal with FLI1 was 1.38 fold enrichment (6-mer frequency, TF over GST control); with ELK1, 1.42 fold enrichment (6-mer frequency, TF over GST control); in the assay with GABPA it was 1.35 fold enrichment (6-mer frequency, TF over GST control); with ERG, 1.34 fold enrichment (6-mer frequency, TF over GST control); in the assay with ELF1 it was 1.5 fold enrichment (6-mer frequency, TF over GST control); in the assay with EHF, 1.42 fold enrichment (6-mer frequency, TF over GST control). In addition, the binding signal was 1.32 fold enrichment (6-mer frequency, TF over GST control) in the assay with SPI1; 1.47 fold enrichment (6-mer frequency, TF over GST control) with SPIB; 1.47 fold enrichment (6-mer frequency, TF over GST control) with ELK3.
Turning to AACTCT, the binding signal was 1.32 fold enrichment (6-mer frequency, TF over GST control) in the assay with FLI1; 1.37 fold enrichment (6-mer frequency, TF over GST control) in the assay with ELK1; 1.31 fold enrichment (6-mer frequency, TF over GST control) in the assay with GABPA; 1.33 fold enrichment (6-mer frequency, TF over GST control) with ERG; 1.5 fold enrichment (6-mer frequency, TF over GST control) with ELF1; 1.33 fold enrichment (6-mer frequency, TF over GST control) with EHF. Further, the binding signal with SPI1 is 1.28 fold enrichment (6-mer frequency, TF over GST control); with SPIB, 1.28 fold enrichment (6-mer frequency, TF over GST control); with ELK3, 1.26 fold enrichment (6-mer frequency, TF over GST control).
On to TTATGA, for which the binding signal was 1.15 fold enrichment (6-mer frequency, TF over GST control) with FLI1; 1.15 fold enrichment (6-mer frequency, TF over GST control) with ELK1; 1.22 fold enrichment (6-mer frequency, TF over GST control) with GABPA; 1.08 fold enrichment (6-mer frequency, TF over GST control) in the assay with ERG; 1.19 fold enrichment (6-mer frequency, TF over GST control) with ELF1; 1.16 fold enrichment (6-mer frequency, TF over GST control) with EHF. In addition, the binding signal with SPI1 was 1.15 fold enrichment (6-mer frequency, TF over GST control); with SPIB it was 1.14 fold enrichment (6-mer frequency, TF over GST control); with ELK3, 1.22 fold enrichment (6-mer frequency, TF over GST control).
Regarding CTACTC, the binding signal in the assay with FLI1 was 1.42 fold enrichment (6-mer frequency, TF over GST control); with ELK1 it was 1.36 fold enrichment (6-mer frequency, TF over GST control); in the assay with GABPA it was 1.51 fold enrichment (6-mer frequency, TF over GST control); with ERG, 1.38 fold enrichment (6-mer frequency, TF over GST control); with ELF1, 1.44 fold enrichment (6-mer frequency, TF over GST control); with EHF, 1.38 fold enrichment (6-mer frequency, TF over GST control). The binding signal in the assay with SPI1 is 1.47 fold enrichment (6-mer frequency, TF over GST control); with SPIB, 1.59 fold enrichment (6-mer frequency, TF over GST control); in the assay with ELK3, 1.46 fold enrichment (6-mer frequency, TF over GST control).
With TCGTCT, the binding signal in the assay with FLI1 was 1.52 fold enrichment (6-mer frequency, TF over GST control); in the assay with ELK1, 1.34 fold enrichment (6-mer frequency, TF over GST control); with GABPA, 1.43 fold enrichment (6-mer frequency, TF over GST control); with ERG, 1.34 fold enrichment (6-mer frequency, TF over GST control); in the assay with ELF1, 1.4 fold enrichment (6-mer frequency, TF over GST control); with EHF it was 1.38 fold enrichment (6-mer frequency, TF over GST control). The binding signal was 1.26 fold enrichment (6-mer frequency, TF over GST control) with SPI1; 1.42 fold enrichment (6-mer frequency, TF over GST control) in the assay with SPIB; 1.23 fold enrichment (6-mer frequency, TF over GST control) in the assay with ELK3.
With GATGGC, the binding signal is 1.27 fold enrichment (6-mer frequency, TF over GST control) with FLI1; 1.36 fold enrichment (6-mer frequency, TF over GST control) with ELK1; 1.34 fold enrichment (6-mer frequency, TF over GST control) with GABPA; 1.3 fold enrichment (6-mer frequency, TF over GST control) in the assay with ERG; 1.34 fold enrichment (6-mer frequency, TF over GST control) with ELF1; 1.33 fold enrichment (6-mer frequency, TF over GST control) in the assay with EHF. In addition, the binding signal was 1.37 fold enrichment (6-mer frequency, TF over GST control) with SPI1; 1.41 fold enrichment (6-mer frequency, TF over GST control) with SPIB; 1.19 fold enrichment (6-mer frequency, TF over GST control) in the assay with ELK3.
Consider CCTGAC, for which the binding signal with FLI1 is 1.49 fold enrichment (6-mer frequency, TF over GST control); in the assay with ELK1, 1.57 fold enrichment (6-mer frequency, TF over GST control); with GABPA, 1.49 fold enrichment (6-mer frequency, TF over GST control); in the assay with ERG, 1.48 fold enrichment (6-mer frequency, TF over GST control); with ELF1, 1.46 fold enrichment (6-mer frequency, TF over GST control); in the assay with EHF, 1.58 fold enrichment (6-mer frequency, TF over GST control). In addition, the binding signal is 1.44 fold enrichment (6-mer frequency, TF over GST control) in the assay with SPI1; 1.46 fold enrichment (6-mer frequency, TF over GST control) with SPIB; 1.56 fold enrichment (6-mer frequency, TF over GST control) with ELK3.
ACCTGC: the binding signal was 1.37 fold enrichment (6-mer frequency, TF over GST control) with FLI1; 1.52 fold enrichment (6-mer frequency, TF over GST control) with ELK1; 1.39 fold enrichment (6-mer frequency, TF over GST control) with GABPA; 1.39 fold enrichment (6-mer frequency, TF over GST control) with ERG; 1.54 fold enrichment (6-mer frequency, TF over GST control) in the assay with ELF1; 1.67 fold enrichment (6-mer frequency, TF over GST control) in the assay with EHF. The binding signal was 1.46 fold enrichment (6-mer frequency, TF over GST control) with SPI1; 1.39 fold enrichment (6-mer frequency, TF over GST control) with SPIB; 1.33 fold enrichment (6-mer frequency, TF over GST control) in the assay with ELK3.
